# Source: PubChem BioAssay (NCI)
# About 83,000 compounds went through this panel and 20% of them were active in at least one assay; those are over-represented in the sample as a whole.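 Growth was measured after 48 h exposure to one concentration of compound in 96-well plates. Values under 10 count as active.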 Active and inactive are the calls of the source.
# Tested on: HL-60(TB) leukemia
# Assay: NCI-60 one-dose screen, 48 h (100 = growth as untreated, 0 = no growth, -100 = all killed)
# Conditions: 10 µM unless noted
row,Structure (SMILES),growth
1,CCC(CCC(C)C1CCC2C3CC=C4CC(O)CCC4(C)C3CCC12C)C(C)C (stereo not given) (tested in a mixture with another compound),82.5% (inactive)
2,CC1c2ccccc2N(S(=O)(=O)c2ccccc2)C1C (stereo not given),67.6% (inactive)
3,c1cn2cc(-c3ccc4cn[nH]c4c3)nc(Nc3ccc(N4CCOCC4)cc3)c2n1,71.1% (inactive)
4,N#Cc1c(N)n2c(nc1=Nc1ccc(Cl)cc1)sc1cc(Cl)ccc12,117% (inactive)
5,O=C1C(=O)/C(=C/c2ccccc2)CCCCCC/C1=C/c1ccccc1,46.6% (inactive)
6,Cc1c(C(N)=O)sc2nc(SCC(=O)Nc3ccc(Cl)cc3)n(-c3ccccc3)c(=O)c12,171% (inactive)
7,COC(=O)[C@@H]1[C@H](O)[C@H](C)[C@H](O)[C@@](C)(O)/C=C\C=C(C)C(=O)Nc2c(C)c(OC(C)=O)c3c(c2O)C(=O)C(C)=C2OCOC(=C23)C(C)=C[C@@](C)(O)[C@H](O)[C@@H](C)[C@H]1OC(C)=O,71.2% (inactive)
8,COC12C=C/C(=C(/C(=O)OCc3cncnc3)C(=O)CCCCCCCCC3(OC)C=C/C(=C(/C(=O)OCc4cncnc4)C(=O)CCCCCCCC1)O3)O2,-27.4% (active)
9,Nc1ccc2c(c1)C1(CCC2)NC(=O)NC1=O (stereo not given),93.1% (inactive)
10,CSc1nc(CC(C)C)c(C#N)c(=O)n1C,78.7% (inactive)
11,Cc1cc(C(=C2C=CC(=Nc3ccccc3)C=C2)c2ccc(Nc3ccccc3)cc2)ccc1N,5.66% (active)
12,Cc1cc(-c2ccc(N=Nc3c(C)nn(-c4ccc(S(=O)(=O)O)cc4)c3O)c(C)c2)ccc1N=Nc1ccc(O)c(C(=O)O)c1,99% (inactive)
13,C=C(Cl)[C@@](Cl)(CBr)CC[C@@H](Br)C(C)(C)Cl,-68.1% (active)
14,N=c1c2c(-c3ccccc3)c(-c3ccccc3)n(Cc3ccccc3)c2ncn1CCCO,39% (inactive)
15,COc1cc(CCC[P+](c2ccccc2)(c2ccccc2)c2ccccc2)c(OC)c(OC)c1OC,65.7% (inactive)
16,COc1cc2c3c(c(=O)oc2cc1OS(=O)(=O)c1ccc(C(F)(F)F)cc1)CCCCC3,107% (inactive)
17,Nc1nc(N)c2c(n1)NC(c1cccc(Nc3ccnc4cc(C(F)(F)F)ccc34)c1)CC(c1ccc3c(c1)OCO3)=N2 (stereo not given),76.5% (inactive)
18,COC(=O)c1c2c(c(C)[n+]([O-])c1C)C(=O)C(NCc1ccc(OC)cc1)=CC2=O,-51.1% (active)
19,COC(=O)c1c(C)nc(C)c2c1C(=O)C(Br)=C(NCCCCO)C2=O,24.1% (inactive)
20,COc1ccc(-c2cc(C(=O)N3N=C(c4ccc(N)cc4)CC3c3ccccc3)c3ccccc3n2)cc1 (stereo not given),-28% (active)

row,Structure (SMILES),growth
1,CCCn1cnc2c1c(=O)n(CCCCC(C)=O)c(=O)n2C,91.4% (inactive)
2,Cc1cccc2nc3c(n12)C(=O)C(=O)c1ccccc1-3,77.4% (inactive)
3,COc1cc(C(O)C2C(=O)OCC2C2(c3ccc4c(c3)OCO4)SCCCS2)cc(OC)c1OC (stereo not given),91.8% (inactive)
4,COc1cc(CCn2nnc3c(Nc4ccc(N5CCOCC5)cc4)ncnc32)cc(OC)c1,106% (inactive)
5,C/C(=N\NC(=O)Cn1c(-c2ccc(S(C)(=O)=O)cc2)nc2cc(Cl)ccc21)c1ccc(Cl)cc1,88.2% (inactive)
6,CCN1C(=O)N(CC)C2Nn3c(s/c(=C4\C(=O)N(CCC(C)C)c5ccccc54)c3=O)=NC21 (stereo not given),83.1% (inactive)
7,O=C1C=C[C@H](O)[C@@]2(CO)O[C@@H]12,-24.4% (active)
8,C=CCOc1cccc(/C=C2\SC(=Nc3ccc(O)cc3)NC2=O)c1,-16.8% (active)
9,NS(=O)(=O)c1ccc(CN=C2NC(=O)S/C2=C\c2ccc(Br)cc2)cc1,97.5% (inactive)
10,CCN(Cc1ccccc1)C1CCN(Cc2cc(Br)ccc2O)CC1,50.1% (inactive)
11,Cc1cc(C(O)CN(C)C)cc2c1ccc1cc(C(C)C)ccc12 (stereo not given),-52.8% (active)
12,CC(Cc1nnc(SCC(=O)Nc2ccc(I)cc2)n1N)c1ccccc1 (stereo not given),158% (inactive)
13,COC(=O)c1nc(-c2ccccc2)oc1S(=O)(=O)NCC(c1ccc(Cl)cc1)N1CCCCC1 (stereo not given),17.5% (inactive)
14,C=CN(C(=O)N1CCN(c2cc3c(cc2F)c(=O)c(C(=O)O)cn3C2CC2)CC1)c1nc(-c2ccc(Cl)cc2)cs1,10.7% (inactive)
15,Nc1cc(O)cc2cccnc12,98.5% (inactive)
16,COc1ccc(/C=C/C(=O)c2ccc(Nc3nc(Nc4ccc(F)cc4)nc(Nc4ccc(Cl)cc4)n3)cc2)cc1,-0.226% (active)
17,COc1ccc(C2=C(CN)C(O)NC(=NCC(=O)c3ccc4ccccc4c3)N2)cc1 (stereo not given),97.9% (inactive)
18,CCN(CC)S(=O)(=O)c1ccc2[nH]c(=O)cc(C(=O)Nc3ccc(OC)cc3OC)c2c1,101% (inactive)
19,N=C(N)/N=C(\CCc1nc2ccccc2[nH]1)c1nc2ccccc2[nH]1,118% (inactive)
20,COc1c(B(O)O)cc(C)cc1-c1nc2ccc3[nH]ncc3c2c2c1CCCC2,13.3% (inactive)
